Experimental findings from PubChem BioAssay (NCI) are described below.

Some test systems named below: NCI-H23 lung; NCI-H226 lung; NCI-H322M lung; HOP-62 NSCLC; NCI-H460 lung; HOP-92 NSCLC; NCI-H522 lung; A549/ATCC NSCLC; 786-0 renal; COLO 205 colon; DU-145 prostate; K-562 leukemia; MALME-3M melanoma; MDA-MB-231 breast; SF-268 CNS; SF-295 CNS; SF-539 CNS; UACC-257 melanoma; M14 melanoma.
Test in all cases: NCI-60 one-dose screen, 48 h (100 = growth as untreated, 0 = no growth, -100 = all killed)
Common to all, as to conditions: 10 µM unless noted

This is part of a sample that, as a whole, favours compounds with a hit. Of some 83,000 tested, about 20% had one in any assay.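 Each cell line was grown in a 96-well plate and treated with one concentration of compound for 48 hours. Values below 10 were considered active.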 Unmarked numbers belong to inactive results. Activity calls are given as the source filed them.

Consider `O=C(O)CNC(=O)CN1C(=O)c2ccccc2C1=O`, for which the growth in the assay on NCI-H23 lung was 102%; in the assay on NCI-H226 lung, 89.1%; in the assay with NCI-H322M lung, 104%; with HOP-62 NSCLC, 88.3%; in the assay with NCI-H460 lung, 103%; in the assay on HOP-92 NSCLC, 97.4%. The growth in the assay with NCI-H522 lung was 100%; in the assay on A549/ATCC NSCLC, 81.6%; in the assay on 786-0 renal it was 98.4%; with COLO 205 colon, 104%; with DU-145 prostate, 120%; in the assay with K-562 leukemia it was 85.8%. For the same compound, the growth is 98.6% with MALME-3M melanoma; 114% in the assay with MDA-MB-231 breast; 106% in the assay with SF-268 CNS; 103% with SF-295 CNS; 107% in the assay on SF-539 CNS; 76.6% in the assay on UACC-257 melanoma. Further, the growth in the assay on M14 melanoma was 92.7%.

Take `COc1ccc(-c2nc(N/N=C/c3cccc(Br)c3)nc(N3CCOCC3)c2C#N)cc1`: the growth is 103% with NCI-H23 lung; 75.8% with NCI-H226 lung; 88.5% in the assay with NCI-H322M lung; 79.1% with HOP-62 NSCLC; 31.8% in the assay with NCI-H460 lung; 82% with HOP-92 NSCLC. The growth with NCI-H522 lung is 70.6%; with A549/ATCC NSCLC, 62.2%; in the assay with 786-0 renal, 35.6%; with COLO 205 colon, 40.8%; in the assay on DU-145 prostate, 49.8%; in the assay on K-562 leukemia, 3.14% (active). The growth with MALME-3M melanoma was 7.31% (active); with MDA-MB-231 breast, 72.2%; with SF-268 CNS, 81.4%; in the assay with SF-295 CNS, 54.2%; with SF-539 CNS, 55.9%; in the assay on UACC-257 melanoma, -17.9% (active). Further, the growth with M14 melanoma was 24.8%.

On to `Cn1c(=O)c2[nH]c(CCCc3nc4c([nH]3)c(=O)n(C)c(=O)n4C)nc2n(C)c1=O`, for which the growth in the assay on NCI-H23 lung was 117%; in the assay on NCI-H226 lung, 105%; in the assay with NCI-H322M lung it was 114%; in the assay with HOP-62 NSCLC it was 97.4%; with NCI-H460 lung it was 105%; with HOP-92 NSCLC it was 101%. Also, the growth in the assay with NCI-H522 lung was 112%; in the assay on A549/ATCC NSCLC, 105%; with 786-0 renal, 107%; with COLO 205 colon, 111%; in the assay on DU-145 prostate, 118%; with K-562 leukemia, 105%. For the same compound, the growth in the assay on MALME-3M melanoma is 108%; in the assay with MDA-MB-231 breast it was 113%; in the assay on SF-268 CNS it was 104%; with SF-295 CNS it was 111%; in the assay on SF-539 CNS, 98.9%; in the assay on UACC-257 melanoma it was 114%. Also, the growth in the assay on M14 melanoma is 111%.

For `CC(=O)Nc1ccc(C(=O)Nc2cc(-c3ccccc3)ccc2N)cc1`, the growth is 86.4% in the assay with NCI-H23 lung; 124% in the assay with NCI-H226 lung; 79.5% with NCI-H322M lung; 67.7% in the assay on HOP-62 NSCLC; 59.7% in the assay on NCI-H460 lung; 69.2% in the assay with HOP-92 NSCLC. Moreover, the growth with NCI-H522 lung is 55.6%; in the assay on A549/ATCC NSCLC, 74.2%; with 786-0 renal, 97.9%; in the assay with COLO 205 colon, 35.5%; in the assay with DU-145 prostate it was 73.2%; in the assay on K-562 leukemia it was 39.2%. Also, the growth was 80.6% in the assay with MALME-3M melanoma; 92.5% in the assay on MDA-MB-231 breast; 68.2% in the assay on SF-268 CNS; 58.7% with SF-295 CNS; 81% in the assay on SF-539 CNS; 72.6% in the assay with UACC-257 melanoma. For the same compound, the growth in the assay on M14 melanoma is 77.3%.

Consider `Cc1ccc(C2CC(c3cccc(Nc4ccncc4)c3)=NN2c2ccccc2)cc1` (configuration not stated), for which the growth in the assay with NCI-H23 lung was -69.3% (active); in the assay on NCI-H226 lung it was 28.9%; in the assay with NCI-H322M lung, -87.4% (active); in the assay on HOP-62 NSCLC, -67% (active); in the assay on NCI-H460 lung it was -77.8% (active); with HOP-92 NSCLC it was -90.7% (active). Also, the growth in the assay on NCI-H522 lung was -65.1% (active); in the assay with A549/ATCC NSCLC, -60.2% (active); in the assay on 786-0 renal, 22.1%; in the assay with COLO 205 colon, -69% (active); in the assay on DU-145 prostate, -72.2% (active); in the assay with K-562 leukemia, -15.6% (active). Moreover, the growth in the assay with MALME-3M melanoma is -92.8% (active); in the assay with MDA-MB-231 breast, -87.9% (active); in the assay on SF-268 CNS it was -73.1% (active); with SF-295 CNS, -91.3% (active); in the assay on SF-539 CNS, -96.9% (active); in the assay with UACC-257 melanoma, -55.7% (active). The growth in the assay with M14 melanoma is -49.8% (active).

Consider `CCc1nc(C)cn1C(=O)OCc1nc2nc(Cl)nc(N3CCOCC3)c2[nH]1`, for which the growth in the assay on NCI-H23 lung is 28.9%; in the assay on NCI-H226 lung, -75% (active); in the assay on NCI-H322M lung, 64.2%; in the assay with HOP-62 NSCLC, 47.9%; in the assay with NCI-H460 lung, 13.9%; in the assay with HOP-92 NSCLC, -50.2% (active). Moreover, the growth with NCI-H522 lung is -75.5% (active); in the assay on A549/ATCC NSCLC, 15.1%; in the assay with 786-0 renal, -77.4% (active); in the assay on COLO 205 colon, -84.5% (active); in the assay on DU-145 prostate, -37.3% (active); in the assay on K-562 leukemia, 1.14% (active). Besides, the growth in the assay on MALME-3M melanoma is -67.8% (active); in the assay with MDA-MB-231 breast, -42.9% (active); in the assay on SF-268 CNS it was -64% (active); in the assay on SF-295 CNS, 79.5%; in the assay with SF-539 CNS, -74.8% (active); in the assay with UACC-257 melanoma it was -80.8% (active). In addition, the growth with M14 melanoma is -56.8% (active).

As for `CC(N)C(=O)NNc1n[nH]c(=S)n1N` (configuration not stated), the growth is 100% with NCI-H23 lung; 97.1% in the assay with NCI-H226 lung; 92% in the assay with NCI-H322M lung; 106% in the assay with HOP-62 NSCLC; 103% with NCI-H460 lung; 94.6% with HOP-92 NSCLC. The growth is 98% with NCI-H522 lung; 102% in the assay on A549/ATCC NSCLC; 95.8% in the assay on 786-0 renal; 111% with COLO 205 colon; 109% in the assay on DU-145 prostate; 107% in the assay with K-562 leukemia. The growth in the assay with MALME-3M melanoma is 94%; in the assay with MDA-MB-231 breast it was 105%; in the assay with SF-268 CNS it was 94.2%; in the assay on SF-295 CNS it was 94.7%; in the assay on SF-539 CNS, 100%; in the assay on UACC-257 melanoma, 98.8%. Also, in the assay on M14 melanoma, the growth was 95.2%.

Take `CCNC(=O)c1[nH]cc(-c2ccc(OC)cc2)c1-c1cc(OC)c(OC)c(OC)c1`: the growth was 60.3% in the assay on NCI-H23 lung; 83% in the assay with NCI-H226 lung; 51.6% in the assay with NCI-H322M lung; 45% with HOP-62 NSCLC; 13.7% in the assay on NCI-H460 lung; 8.85% (active) in the assay with HOP-92 NSCLC. The growth is 17.6% in the assay with NCI-H522 lung; 51.1% in the assay on A549/ATCC NSCLC; 47.5% in the assay with 786-0 renal; 32.5% in the assay on COLO 205 colon; 69.3% in the assay on DU-145 prostate; 12.1% in the assay on K-562 leukemia. The growth in the assay with MALME-3M melanoma was 35.4%; in the assay with MDA-MB-231 breast, 74.5%; with SF-268 CNS it was 58.8%; in the assay with SF-295 CNS it was 30.3%; in the assay with SF-539 CNS it was 29.1%; in the assay with UACC-257 melanoma, 81.3%. The growth with M14 melanoma is 51.4%.
